We go through 11 compounds from PubChem BioAssay (EPA / NIEHS).

One may read the AC50 as the concentration at which the activity in the assay is half-maximal.

Results filed as inconclusive are left out. A structure can be active in one record and inactive in another. Active and inactive are the calls of the source. Rule for the calls: active = hit-call score of the fitted dose curve at least 0.9, where 1 is the maximum; inconclusive = response in the unintended direction; inactive = score below 0.9.

For the test, the target named is mouse Peroxisome Proliferator-activated Receptor gamma (PPARg), Pparg (gene 19016) (UniProt P37238). Description: ATG_mPPARg_XSP2: Attagene TRANS-FACTORIAL Multi-Species (XSP2) HepG2 Assay for mouse Peroxisome Proliferator-activated Receptor gamma (PPARg) (AID 2283830).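 Note: hits are gains in reporter mRNA above DMSO so AC50 marks activation.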 As to the method: ATG_XSP2_multi-species_TRANS is a cell-based, multiplexed assay created by modifying the existing Attagene TRANS-FACTORIAL system to include a panel of nuclear receptors from some or all the following species: human (Homo sapiens), mouse (Mus musculus), frog (Xenopus laevis), zebrafish (Danio rerio), chicken (Gallus gallus), and turtle (Chrysemys picta). The […] format uses HepG2, a human liver cell line, with measurements taken at 24 hours after chemical dosing in a 24-well plate. Xsp2 included 3 nM 6-alpha-fluorotestosterone and 1.5 nM norgestrel to stimulate the androgen receptor.ATG_mPPARg_XSP2 is one of 29 assay components measured or calculated from the ATG_XSP2_multi-species_TRANS assay. It is designed to make measurements of mRNA induction, a form of inducible reporter, as detected with fluorescence intensity signals by Reverse transcription polymerase chain reaction (RT-PCR) and Capillary electrophoresis technology.The assay endpoint ATG_mPPARg_XSP2 was analyzed in the positive analysis fitting direction relative to DMSO as the negative control and baseline of activity. Using a type of inducible reporter, measures of mRNA for gain-of-signal activity can be used to understand the reporter gene at the transcription factor-level as they relate to the gene PPARg. Furthermore, this assay endpoint can be referred to as a primary readout, because this assay has produced multiple assay endpoints where this one serves a reporter gene function. To generalize the intended target to other relatable targets, this assay endpoint is annotated to the nuclear receptor intended target family, where the subfamily is non-steroidal.
Sequence of mouse Peroxisome Proliferator-activated Receptor gamma (PPARg), Pparg (gene 19016) (P37238 whole entry, looked up): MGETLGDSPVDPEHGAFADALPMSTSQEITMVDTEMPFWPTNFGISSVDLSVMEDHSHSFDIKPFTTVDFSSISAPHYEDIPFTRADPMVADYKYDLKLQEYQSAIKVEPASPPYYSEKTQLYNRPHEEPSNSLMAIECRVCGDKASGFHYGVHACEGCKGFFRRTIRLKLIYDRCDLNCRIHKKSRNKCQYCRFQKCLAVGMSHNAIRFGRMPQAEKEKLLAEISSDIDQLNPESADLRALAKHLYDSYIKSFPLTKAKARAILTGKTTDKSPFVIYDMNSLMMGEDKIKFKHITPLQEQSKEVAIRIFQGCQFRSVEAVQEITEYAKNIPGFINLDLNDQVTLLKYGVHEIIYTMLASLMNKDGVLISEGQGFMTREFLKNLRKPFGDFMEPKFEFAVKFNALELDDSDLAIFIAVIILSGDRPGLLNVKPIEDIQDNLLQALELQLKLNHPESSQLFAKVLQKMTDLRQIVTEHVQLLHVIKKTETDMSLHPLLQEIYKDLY
Human liver HepG2 cells are transiently transfected with multiple reporter transcription units (MRTUs) in 6-well plates using FuGene 6 reagent (Roche; 3 ml FuGene/1 mg DNA). The MRTU constructs are regulated by a cis-regulating element (promoter). […] A major difference between the CIS and TRANS system is that in CIS activities of endogenous TFs are measured, whereas the TRANS assay evaluates changes in activities of exogenous, chimeric NR-Gal4 proteins. […] At the end of 24 hour incubation, total RNA was isolated using TriZol reagent (Invitrogen). The isolated RNA is then reverse-transcribed using oligo(dT) primer and Mo-MLV reverse transcriptase (Invitrogen) with DNAse I (Ambion) treatment for 30 min. The one-tenth of the produced cDNA was amplified by PCR using Taq DNA polymerase (Invitrogen) and two reporter sequence-specific primers. The PCR products were fluorescently labeled by primer extension with 6-arboxyfluorescein (6-FAM) 5'-labeled reporter sequence-specific primer (2 min at 95 C, 20 s at 68 C and 10 min at 72 C) and these products were digested with 5U of HpaI (New England Biolabs) for 2h at 37 C. The fragments were purified using Qiaquick PCR columns (Qiagen), analyzed on an ABI 3130xL genetic analyzer (Applied Biosystems) with peak positions identified by using a set of X-rhodamine (ROX)-labeled MapMarker1000 molecular weight standards (BioVentures). The raw capillary electrophoresis data was processed using Attagraph software (Attagene).
Consider `CCN(Cc1c(F)cccc1Cl)c1c([N+](=O)[O-])cc(C(F)(F)F)cc1[N+](=O)[O-]`, for which the call was inactive.

Turning to `C=CCOC(Cn1ccnc1)c1ccc(Cl)cc1Cl` (centres undefined), the concentration at half-maximal activity (AC50) was 100 µM (active).

In the case of `CC(C)CCCCCCc1ccc(O)cc1`, the compound was called inactive.

For the compound `CCCCC(CC)COC(=O)c1ccccc1C(=O)O` (centres undefined), the AC50 is 18.2 µM (active).

In the case of `CCCCC(CC)CN1C(=O)C2C3C=CC(C3)C2C1=O` (centres undefined), the AC50 was 177 µM (active).

Take `O=C(c1ccc(O)cc1O)c1ccc(O)cc1O`: the result was inactive.

As to `CSC(=O)c1cccc2nnsc12`, the compound was called inactive and the AC50 is 20.5 µM (active).

Regarding `CN(C)C(=O)Nc1ccc(Cl)c(Cl)c1`, the AC50 is 100 µM (active) and the call was inactive.

Consider `Oc1ccc(C(c2ccc(O)cc2)C(Cl)(Cl)Cl)cc1`, for which the compound was classed as inactive.

As for `N[C@@H](Cc1cc(I)c(Oc2ccc(O)c(I)c2)c(I)c1)C(=O)O`, the AC50 is 3.89 µM (active) and the call was inactive.

Turning to `CC(C)(c1ccc(O)cc1)c1ccc(O)cc1`, the call was inactive.
